High-throughput results from PubChem BioAssay.
Only some compounds are listed: those with a hit (about 7.6% of all), similar ones and a draw of the others.
RORg inh – inhibitors of mouse ROR gamma transcriptional activity; P51450; Drosophila S2 Gal4-RORgamma UAS-luciferase reporter, 20 h; Potency, µM (highest dose often 53.6 µM), for inactives: at the highest dose activity change, negative = inhibition, most hits filed as inhibitors; 5.4% of 310,000 active; AID 2551; also: potency is read from the fitted curve at half-maximal effect; % is scaled to controls: 0 for no effect and ±100 for the full control effect; nearly all actives have a fitted effect of over 60% in size
Target sequence (P51450 whole entry, looked up, the tested form may be a part): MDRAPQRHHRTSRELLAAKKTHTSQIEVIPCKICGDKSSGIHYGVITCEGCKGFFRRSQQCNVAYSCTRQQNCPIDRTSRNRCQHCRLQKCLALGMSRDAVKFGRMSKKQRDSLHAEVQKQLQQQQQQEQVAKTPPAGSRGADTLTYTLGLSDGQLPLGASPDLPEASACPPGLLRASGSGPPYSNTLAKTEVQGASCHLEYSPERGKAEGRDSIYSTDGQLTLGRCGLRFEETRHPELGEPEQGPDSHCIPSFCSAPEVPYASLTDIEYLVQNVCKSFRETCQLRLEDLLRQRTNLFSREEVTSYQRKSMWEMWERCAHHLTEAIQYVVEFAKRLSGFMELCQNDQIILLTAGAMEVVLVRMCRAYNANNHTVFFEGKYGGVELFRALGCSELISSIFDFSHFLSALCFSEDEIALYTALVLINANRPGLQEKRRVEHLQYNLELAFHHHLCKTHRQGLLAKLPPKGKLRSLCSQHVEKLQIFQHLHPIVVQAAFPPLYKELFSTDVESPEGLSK
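ROR gamma transcriptional activity was tracked as Gal4-UAS luciferase output in stably transfected Drosophila Schneider cells, with compound added 1 hr before 700 uM copper sulfate induction and a 20 hr ambient-temperature incubation.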
BRCA1 expr act – increases BRCA1 expression; Potency, µM (top dose mostly 46.1 µM), for the others: at the highest dose activation, hits mostly activators; 1.1% of 380,000 active; MCF7-BRCA1-FFLuc reporter, luminescence, 48 h; response scale: scaled: vehicle 0%, 10 µM genistein 100%; also: potency is read from the fitted curve at half-maximal effect; nearly all actives have a fitted effect of over 80% in size
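Reporter cells (MCF7, BRCA1 promoter-firefly luciferase) received library compounds across a concentration series for 48 h. End-point luminescence was measured and concentration-effect curves derived after normalization.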
VP16 counter – counter-screen for ROR gamma inhibitors: Gal4-VP16 reporter | AID 2546 | Potency, µM (highest dose often 53.6 µM), for the others: at the highest dose activity, negative = inhibition, usual class: inhibitors | 3.5% of 310,000 active | Drosophila S2 Gal4-VP16 UAS-luciferase, luminescence, 20 h;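 also: Gal4-VP16 expression switched on by copper sulfate through the metallothionein promoter; potency is read from the fitted curve at half-maximal effect; % is scaled to controls: 0 for no effect and ±100 for the full control effect; nearly all actives have a fitted effect of over 50% in size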
ELG1 repair inh – inhibitors of ELG1-dependent DNA repair in HEK293T cells; HEK293T ELG1-luciferase reporter, luminescence, 16 h; DNA damage induced by 5-fluorouridine; Potency, µM (doses to about 46.1 µM), without a hit: at the highest dose activity change, negative = inhibition, usual class: inhibitors; AID 504467; 2.3% of 330,000 active; also: potency is read from the fitted curve at half-maximal effect; % is scaled to controls: 0 for no effect and ±100 for the full control effect; nearly all actives have a fitted effect of over 55% in size
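HEK293T cells expressing luciferase-tagged ELG1 (2,000/well) received 5-Fluorouridine plus compound or DMSO for 16 hr at 37 °C. Luciferase was read by ONE-Glo luminescence after 30 min at room temperature.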
p53 reactivation – mutant p53 re-activation in reporter cells; H1299 p53-A138V BP100-luciferase reporter, luminescence, 24 h; Potency, µM (doses to about 92.2 µM), for the others: at the highest dose activity change, positive = activation, usual class: activators; 0.063% of 320,000 active; AID 504706; also: potency is read from the fitted curve at half-maximal effect; % of control where 0% means no effect; nearly all actives have a fitted effect of over 45% in size
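p53-null H1299 cells stably carrying temperature-sensitive p53-A138V and a BP100-luciferase reporter were pinned with compounds (4-point, 1:5 series) and held 24 hrs at 37 deg C. Luminescence was read 10 min after detection reagent.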
Giardia killer – kills Giardia lamblia. activity change, % at 7.66 µM, hits read low. AID 540267. 0.15% of 340,000 active. Giardia lamblia trophozoite viability; in the data active = activity change below about -80%; inconclusive = between about -30% and that limit;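 also: parasites exposed to compound for two days anaerobically before the ATP read; % is scaled to controls: 0 for no effect and ±100 for the full control effect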
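Viability, read as ATP luminescence: trophozoites at 100 cells/well, compound added, 48 hrs anaerobic at 37 deg C, then 15-30 min room-temperature development before reading.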
* marks the source's active call; other numbers are inactive results; ? = inconclusive; . = no result shown; [ ] = dose if it differs, or a comment. Unless noted, calls follow the shape of the dose curve; as a rule, active = well fitted curve in the direction sought with a large enough effect; inconclusive = small, poorly fitted or top-dose-only effect, or another doubt; inactive = no such curve, though single readings can be large; an effect the other way counts as inactive or inconclusive.

SMILES	RORg inh	BRCA1 expr act	VP16 counter	ELG1 repair inh	p53 reactivation	Giardia killer
CCOC(=O)C1(Cc2ccccc2)CCN(Cc2cnn(-c3ccccc3)c2)CC1	-10.4%	-19.9%	-1.6%	?	0.4%	15.2
CC(=O)NS(=O)(=O)c1ccc(NC(=O)CCc2ccccc2)cc1	3.7%	0.5%	?	20.7%	-0.9%	3.9
COc1ccccc1NC(=S)N1CCOCC1	-3.2%	-3.0%	6.6%	-7.2%	1.5%	6.8
Cc1ccc(C(c2ccc(C)c(C)c2)C(O)C2OC(=O)C(O)C2O)cc1C (centres undefined)	.	42.8%	.	.	.	8.1
Cc1cc2nc(SCC(=O)Nc3ccccc3C(=O)O)[nH]c2cc1C	13.7%	0.0%	-11.2%	?	0.5%	23.1
Cc1nc2c(c(C)c1C#N)C(=O)c1ccccc1-2	-13.3%	-42.6%	-9.0%	0.3%	4.0%	-8.3
Fc1ccc(-c2cc3nc(-c4ccccc4)cc(N4CCOCC4)n3n2)cc1	-5.6%	8.1%	-11.7%	?	-0.5%	8.4
N#Cc1c(NC(=S)NC(=O)c2ccccc2)sc2c1CCC2	-41.8%[10 µM]	57.3%	-82.5%	?	?	10.4
CCN(CC)CCn1c2ccccc2c2n[nH]c(=S)nc21	.	-1.5%	.	6.6%	.	9.6
CCc1n[nH]c(=S)n1/N=C/c1ccc2c(c1)OCO2	11.2µM*	-0.6%	?	4.0%	3.0%	5.9
CNC(=S)N/N=C/c1cc(Br)cc(Br)c1O	3.16µM*	-72.3%	3.16µM*	?	?	-5.4
CCOC(=O)N1CCC(Nc2ncnc3c2cnn3-c2ccc(Cl)cc2)CC1	8.91µM*	34.2%	7.7%	?	29.1%	-0.4
Fc1ccc2c(c1)c1n[nH]c(=S)nc1n2CCc1ccccc1	1.41µM*	-22.2%	2.82µM*	-3.0%	-5.6%	-0.7
CC(=O)SC(C[N+](=O)[O-])c1cn(C(C)=O)c2ccccc12 (centres undefined)	11.2µM*	-68.9%	?	?	-43.3%	-3.8
COc1cc(-c2nn3c(Cc4ccccc4)nnc3s2)cc(OC)c1OC	-7.0%	-45.6%	-14.1%	-23.3%	-12.0%	2.6
Cc1ccccc1C(=O)NC(=S)NCC(=O)c1ccccc1	11.2µM*	30.1%	?	20.5%	-4.3%	4.2
CC(C)c1ccc(NC(=O)N2CCN(S(=O)(=O)c3ccccc3)CC2)cc1	?	-10.3%	-11.6%	?	2.8%	10.4
CCOC(=O)c1sc(=S)n(-c2ccc(C)cc2)c1SC	15.3%	-1.4%	-1.6%	9.5%	3.7%	-10.3
COc1ccc(C(=O)C(C)OC(=O)c2cccc(S(=O)(=O)Nc3cc(Cl)c(OC)cc3OC)c2)cc1 (centres undefined)	?	-57.3%	-16.6%	-4.2%	-1.8%	-17.6
COc1cc2ccccc2cc1C(=O)Nc1sc2c(c1C(N)=O)CCN(C(C)C)C2	12.6µM*	.	17.8µM*	-10.3%	24.9%	.
CCCCn1c(SCC(=O)NCCOC)nc2ccc(N3CCOCC3)cc2c1=O	?	-0.2%	-17.3%	10.7%	1.9%	-6.5
NNc1nc(-c2ccccc2)cc(-c2ccccc2O)n1	7.08µM*	-82.9%	12.6µM*	-26.6%	-0.3%	4.1
CCCN(C(=O)c1cc(S(=O)(=O)N(C)c2ccccc2OC)ccc1C)C1CCS(=O)(=O)C1 (centres undefined)	.	6.4%	.	.	.	8.3
Cc1ccc(C)c(N2CCN(C(=O)Nc3ccc4c(c3)N(C)C(=O)CS4)CC2)c1	18.2%	-56.1%	?	6.51µM*	2.2%	5.3
Nc1ccc2nc(-c3ccccn3)[nH]c2c1	20µM*	11.2µM*	?	?	?	-8.1
SMILES	RORg inh	BRCA1 expr act	VP16 counter	ELG1 repair inh	p53 reactivation	Giardia killer
O=C(c1sccc1Cl)N1CCN(Cc2ccc3c(c2)OCO3)CC1	-0.2%	-3.6%	1.9%	20.6µM*	2.8%	8.3
COc1ccc(Cn2cc(CN3CC(N4CCSCC4)CS3(=O)=O)nn2)cc1 (centres undefined)	.	10.3%	.	.	.	.
C=CCn1c(=S)[nH]c2ccc(Br)cc2c1=O	2.82µM*	-9.1%	3.16µM*	?	7.4%	6.4
S=c1[nH]nc(C2CCCCC2)n1/N=C/c1ccccc1Cl	11.2µM*	-31.9%	?	1.4%	-2.2%	13.7
O=[N+]([O-])c1ccc(O)c(/C=N/Nc2ccccc2Cl)c1	?	0.0%	?	?	2.6%	-5.3
Cc1c(Cl)cccc1NC(=S)N/N=C/c1ccccc1Cl	1µM*	-17.2%	4.47µM*	?	1.7%	6.7
Cc1ccc(-c2cc(C(=O)N/N=C/c3c[nH]c4ccccc34)[nH]n2)cc1	18.8%	9.4%	?	-7.7%	?	-14.1
CCN(C(=O)CSc1nnc(Nc2ccc(OC)cc2)s1)C1CCS(=O)(=O)C1 (centres undefined)	.	53.7%	.	?	?	-11.4
CC(OC(=O)c1ccc(NS(=O)(=O)c2ccc3[nH]c(=O)[nH]c3c2)cc1)C(=O)Nc1ccc(Cl)cc1 (centres undefined)	-6.7%	-3.8%	-8.0%	?	-3.5%	-11.7
C[C@@]12C(=O)OC(=O)[C@]1(C)[C@H]1CC[C@@H]2O1	-13.0%[2.98 µM]	.	5.01µM*	.	.	.
CC(=O)NC(NC(=S)Nc1ccc(N=Nc2ccccc2C)cc1C)C(Cl)(Cl)Cl (centres undefined)	22.8%	-23.6%	3.3%	0.0%	25.2%	9.7
O=C(NC(=S)NNC(=O)c1ccccc1F)c1cccnc1	11.2µM*	-32.2%	?	-7.2%	9.0%	-8.9
CN(CC(=O)Nc1ccccc1Cl)C(=O)COC(=O)Cc1c(F)cccc1Cl	10µM*	13.0%	?	-0.8%	-3.3%	-11.3
COc1ccc(CCNC(=O)c2cccn2C)cc1	1.0%	2.82µM*	6.9%	-7.3%	0.9%	4.2
CCOC(=O)C1=C(C)NC(=S)NC1c1ccsc1 (centres undefined)	11.2µM*	1.1%	?	?	14.2%	9.2
O=C(NCC(O)c1ccccc1)c1cccs1 (centres undefined)	-28.0%	7.08µM*	-5.4%	?	14.7%	12.4
O=C(O)c1ccccc1/C=N/n1c(C2CCCCC2)n[nH]c1=S	-17.3%	-22.4%	-5.1%	0.7%	-3.5%	-20.4
Cn1c(SCC(=O)N2CCN(c3ccccc3)CC2)nnc1-c1c[nH]c2ccccc12	18.0%	-51.6%	?	10.3µM*	0.5%	17.3
Cc1ccc(N2C(=O)c3cccc4c([N+](=O)[O-])ccc(c34)C2=O)c2cccnc12	25.3%	-31.4%	-10.8%	-11.5%	-3.0%	?
Cc1ccc(NCC(=O)NNC2=NCCC2)c(C)c1	8.91µM*	-1.2%	11.2µM*	-1.5%	1.2%	10.8
O=C(N/N=C/c1cc([N+](=O)[O-])ccc1O)c1cccc2cc[nH]c12	1.41µM*	-63.7%	3.55µM*	4.61µM*	21.7%	-1.3
